# Screens as filed in PubChem BioAssay.
# In the library only some 27% were active in any assay of this set; here they are far more common.
# CYP2C9 act = increases human cytochrome P450 2C9 activity. activation factor at 5 µM. 96,000 compounds, 1.4% hits. P11712. recombinant CYP2C9, luciferin-H conversion, luminescence; stronger effect = higher value; factor 1 = untreated enzyme, 0 = blocked;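 active = activation factor of 2 or more for CYP2C9 at a 5 µM dose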;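 note: 0 = sulfaphenazole-blocked wells and 1 = vehicle-only wells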
# Target sequence (P11712 whole entry, looked up): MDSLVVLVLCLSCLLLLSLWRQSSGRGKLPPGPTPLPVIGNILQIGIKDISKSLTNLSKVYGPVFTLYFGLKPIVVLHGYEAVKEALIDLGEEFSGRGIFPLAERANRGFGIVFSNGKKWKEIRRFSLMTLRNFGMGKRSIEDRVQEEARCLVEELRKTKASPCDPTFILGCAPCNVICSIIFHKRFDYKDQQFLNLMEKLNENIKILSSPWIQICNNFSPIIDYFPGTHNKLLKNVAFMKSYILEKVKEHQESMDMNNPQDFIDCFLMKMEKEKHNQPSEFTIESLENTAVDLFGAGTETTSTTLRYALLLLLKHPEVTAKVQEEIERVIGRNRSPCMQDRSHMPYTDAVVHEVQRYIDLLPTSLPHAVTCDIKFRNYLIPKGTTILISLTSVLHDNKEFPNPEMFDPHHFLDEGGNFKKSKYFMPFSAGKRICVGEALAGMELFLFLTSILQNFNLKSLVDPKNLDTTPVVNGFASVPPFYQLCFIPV
# CYP2C9 inhib = blocks human cytochrome P450 2C9; CYP2C9 Supersomes, luciferin-H conversion, luminescence; inhibition, % at 5 µM; P11712; 96,000 compounds, 20% hits;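 active = blocking of liver enzyme CYP2C9 beyond about 50% at 5 µM, limit read from the data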
# PTK2B oligo ant = Pyk2 (human) oligomerization antagonism; 99,000 compounds, 0.83% hits; Q293 cells, Pyk2 FERM NanoBiT luminescence; stronger effect = lower value; z-score (the deposit names both 25 µM and 10 µM); Q14289; AID 1347419;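 active = Z-score of -3 or lower, scaled per plate to the spread of control and sample wells; inactive = z-score above -3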;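 note: negative z-score means lost luminescence so less FERM oligomerization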
# Cav3 T inh = blocks human Cav3.2 T-type calcium channel; Cav3.2-expressing cells, Fluo-4 calcium fluorescence FDSS; stronger effect = lower value; O95180; B-score at 10 µM; 100,000 compounds, 4% hits;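 active = single-dose well whose peak fluorescence ratio is a statistical outlier from its plate by either plate-standardised score or position-corrected B-score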
# CYP2C19 inh = blocks human cytochrome P450 2C19; CYP2C19 Supersomes, luciferin-H EGE luminescence, 30 min; inhibition, % at 5 µM; 96,000 compounds, 21% hits;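 active = CYP2C19 inhibition above a set limit at 5 µM in the primary screen, cut at about 50% in these data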;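 note: plate controls were negative control wells for no effect and 2.5 mM tranylcypromine positive control for full effect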
# CYP2C19 activ = cytochrome P450 2C19 (human) activation. 96,000 tested, under 10 active. recombinant CYP2C19, luciferin-H EGE luminescence; stronger effect = higher value; 0 = fully inhibited enzyme, 1 = untreated enzyme. activation factor at 5 µM;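 active = activation factor of at least 2 at 5 µM in the primary screen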;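 note: 0 = wells with 2.5 mM tranylcypromine and 1 = vehicle-only wells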
# * marks the source's active call; other numbers are inactive results; . = not tested or not shown.
SMILES,CYP2C9 act,CYP2C9 inhib,PTK2B oligo ant,Cav3 T inh,CYP2C19 inh,CYP2C19 activ
COc1ccc(-c2[nH]c(-c3ccc(F)cc3)nc2SCC(=O)NCc2ccco2)cc1OC,0.5,48,.,0.52,51*,0.5
O=C(CCOc1ccccc1)Nc1ccc(S(=O)(=O)N2CCCC2)cc1,0.1,86*,0.23,-2.5,50*,0.5
CCOC(=O)Cc1csc(NC(=O)c2c(O)c3ccccc3n(C)c2=O)n1,1.2,-22,.,.,-4,1
C(=N\c1nccs1)/c1cccnc1,.,.,0.26,1.7,.,.
CC(NC(=O)c1ccc(-c2cc(C(F)(F)F)ccc2Cl)o1)c1ccccc1 (configuration not stated),1.6,-62,0.71,0.25,6,0.9
O=C1N[C@@H](Cc2cn(S(=O)(=O)c3ccc(F)cc3)c3ccccc23)C(=O)N[C@H]1Cc1ccccc1,.,.,.,0.015,.,.
COc1ccc(-c2cc(-c3ccccc3)c(C#N)c(S(C)=O)n2)cc1 (configuration not stated),0.3,68*,30,-1.4,47,0.5
Cn1ccs/c1=N\S(=O)(=O)c1ccc(Br)cc1,2.4*,-141,-0.24,0.061,37,0.6
Cc1ccc(C(=O)NCc2ccc3c(c2)OCO3)cc1N1CCCC1=O,0.9,8,.,0.46,-4,1
CCOC(=O)c1cccc(NC(=O)c2ccco2)c1,1.2,-16,0.28,0.24,27,0.7
COc1cccc(CNC(=O)N[C@@H](CC(C)C)C(=O)O)c1,1.1,-12,0.8,0.19,-3,1
O=C(N/N=C/c1cn(-c2ccccc2)nc1-c1cccs1)c1ccccc1F,.,.,-2.4,.,.,.
CCOc1ccc(/C=C/C(=O)Nc2ccc(OC)cc2[N+](=O)[O-])cc1,2.4*,-145,-0.49,-0.046,10,0.9
Cc1cc(Br)ccc1OCCCCNC(C)(C)C,0.9,8,0.62,1.4,24,0.8
O=C(COc1ncnc2ccccc12)NCCCN1CCCC1=O,1.3,-26,0.05,0.82,-23,1.2
Cn1cccc1Cc1nnc(SCC(=O)NC2CCCCC2)n1-c1ccc(F)cc1,1.1,-13,.,-0.51,-3,1
CC(=O)Nc1sc(C)c(C)c1C(=O)Nc1ccc(C)cc1,0.7,34,0.52,-0.53,14,0.9
CCCC(=O)Nc1ccc(C(=O)NCc2ccccc2Cl)cc1,.,.,-0.16,-0.47,.,.
COc1ccc2nc(NC(=O)C(NS(=O)(=O)c3cccs3)C(C)C)sc2c1 (configuration not stated),0.4,63*,-0.69,-0.011,55*,0.4
Cc1ccc(CSc2nnc(-c3ccco3)o2)cc1,0.4,63*,-0.21,-0.86,48,0.5
CCC(C)(c1ccc(C(=O)OC)s1)c1ccc(C(=O)OC)s1,0,98*,-1.5,-0.65,98*,0
COc1ccc(C2C3=C(CCCC3=O)Nc3nc(C(F)(F)F)nn32)c(OC)c1OC (configuration not stated),0.6,36,-0.87,-1.1,33,0.7
Clc1ccc(Cn2nnc(-c3ccc(N4CCOCC4)cc3)n2)cc1,1.1,-11,1.2,-0.55,-22,1.2
COc1ccc(S(=O)(=O)c2ccc(OC)c(OC)c2)cc1OC,1.6,-63,-0.2,.,79*,0.2
O=C(Nc1ccccc1)c1ccc(-c2ccc(Br)cc2)o1,.,.,1.4,-5.3*,.,.
SMILES,CYP2C9 act,CYP2C9 inhib,PTK2B oligo ant,Cav3 T inh,CYP2C19 inh,CYP2C19 activ
CCOC(=O)c1ccc(NC(=S)Nc2ccc(Br)cc2N)cc1,.,.,.,-2.2,.,.
O=C(NCc1ccco1)c1cc2ccccc2o1,1.1,-12,-1.2,0.64,6,0.9
O=C(NCc1ccco1)c1cccc(Nc2nc3ccc(Br)cc3[nH]2)c1,0.1,91*,.,-3.1,34,0.7
COCCSc1ccccc1C(=O)N1CCOCC1,1,5,0.79,1.4,-13,1.1
C#CCNC(=O)C1=C[C@H](c2ccccc2)[C@@H](CCCO)[C@H](OCC)O1,.,.,.,1.1,.,.
Cc1cc(C)c(S(=O)(=O)NCCn2c(C)cc3ccccc32)c(C)c1,0.1,90*,.,-0.097,73*,0.3
COc1ccc(-c2nnc(-c3ccc(Br)o3)o2)cc1OC,0.7,31,-0.99,-0.0074,56*,0.4
O=C(NNS(=O)(=O)c1ccc([N+](=O)[O-])cc1)c1cnn(-c2ccccc2)c1-n1cccc1,.,.,0.12,-0.37,.,.
COc1ccc(-n2nc(C(=O)NCC(=O)NCc3ccco3)c3ccccc3c2=O)cc1,0.4,62*,-0.55,0.6,9,0.9
O=C(NCc1ccc2c(c1)OCO2)C1CCCN1C(=O)Nc1ccccc1 (configuration not stated),1.3,-32,2.1,-0.0057,28,0.7
CCCCn1c(CN2CCN(c3ccccc3)CC2)nc2c1c(=O)n(C)c(=O)n2C,0.9,8,.,-0.37,7,0.9
O=C1OCCC1Sc1nc2ccccc2n1Cc1ccccc1 (configuration not stated),0.5,55*,0.19,0.047,82*,0.2
COCCNC(=S)NC12CC3CC(CC(C3)C1)C2,1.1,-8,0.77,-0.085,40,0.6
C=CCc1cc(C=O)cc(OC)c1OCc1c(Cl)cccc1Cl,0.6,39,-0.9,-1.1,7,0.9
Cc1nc(-c2coc3cc(O)c(C)cc3c2=O)cs1,1,4,-0.55,-0.0085,68*,0.3
CN1CCN(S(=O)(=O)c2ccc(NC(=O)C(C)(C)C)cc2)CC1,1,1,0.21,-5.7*,-9,1.1
Cc1cc(C)n(-c2nc3sc4c(c3c3nnc(SC(C)C)n23)CC(C)(C)OC4)n1,.,.,-1.5,.,.,.
COc1cccc(C(=O)Nc2c(C(N)=O)oc3ccccc23)c1,3.3*,-234,.,.,6,0.9
COc1ccc(N2Cc3cccc(C(=O)N4CCN(C(=O)c5ccco5)CC4)c3C2=O)cc1,0.4,64*,.,0.52,26,0.7
Cc1ccccc1-c1cc(-c2ccccc2O)n[nH]1,0,96*,-0.44,-0.43,93*,0.1
CCC1Oc2ccc(C)cc2N(CC(=O)N(Cc2ccc(C)o2)C2CCCC2)C1=O (configuration not stated),.,.,-0.86,.,.,.
O=C(Nc1cccc(F)c1)NC1CCCCC1,0.6,41,-0.15,0.57,55*,0.4
CCOC(=O)c1c(C)n(O)c2ccc(Cl)cc2c1=O,1,4,0.38,0.75,6,0.9
CCn1c(SCC(=O)c2ccccc2)nnc1-c1cnccn1,1.2,-18,0.46,0.046,54*,0.5
O=C1CCCC2=C1C(c1ccsc1)CC(=O)N2c1nnc(SCc2ccccc2)s1 (configuration not stated),0.5,46,.,-5.5*,9,0.9
CCOC(=O)c1cccc(NC(=O)CCn2cccc2)c1,0.6,43,0.88,0.29,22,0.8
S=C(NCc1ccco1)N1CCN(Cc2ccco2)CC1,1.1,-7,0.73,0.43,9,0.9
Cc1cc(S(=O)(=O)N2CCCCCC2)c(Cl)cc1Cl,1.9,-89,-0.11,-2.8,73*,0.3
